In the library only some 3% were active in any assay of this set; here they are far more common.
PAFAH1B2 FP inh: inhibitors of human PAFAH1B2; recombinant PAFAH1B2, FP-rhodamine activity probe, fluorescence polarization; inhibition, % at 3.39 µM; AID 492953; hit rate 1.2% among 340,000;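 active means inhibition above the mean of all tested compounds plus 3 SD, cut at about 24% in these data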;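 further: 0% = enzyme with DMSO and 100% = wells lacking PAFAH1B2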
pPAFAH inh: pPAFAH (human) enzyme inhibition. recombinant pPAFAH, FP-rhodamine probe fluorescence polarization. hit rate 1.5% among 330,000. Q13093. inhibition, % at 3.39 µM;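 active means inhibition above the mean inhibition across the screen plus 3 SD, cut at about 25% in these data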;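 further: inhibitors block binding of the rhodamine activity-based probe so polarization drops; 0% = enzyme with DMSO and 100% = wells lacking pPAFAH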
ATG4B inhibitor: blocks human ATG4B protease cleavage of LC3 substrate. hit rate 0.51% among 340,000. AID 504462. ATG4B cleavage of LC3-PLA2, NBD-HPC fluorescence, 1 h. inhibition, % at 8.33 µM; in the data active means inhibition above about 40%
PAFAH1B3 inh: PAFAH1B3 (human) inhibition; recombinant PAFAH1B3, FP-rhodamine probe, fluorescence polarization; inhibition, % at 3.39 µM; hit rate 0.28% among 340,000; AID 492972;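 active means inhibition above the screen-wide average of all tested compounds plus 3 SD, cut at about 25% in these data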;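 further: 0% = enzyme with DMSO only and 100% = wells lacking PAFAH1B3 protein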
DAGLB inh: blocks human DAGLB lipase activity. HEK293T DAGLB membrane lysate, EnzChek fluorogenic substrate. Q8NCG7. inhibition, % at 5.17 µM. hit rate 0.059% among 340,000. AID 504411; in the data active means inhibition above about 34%;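 further: 0% = enzyme with vehicle and 100% = wells lacking enzyme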
Target sequence (Q8NCG7 whole entry, looked up): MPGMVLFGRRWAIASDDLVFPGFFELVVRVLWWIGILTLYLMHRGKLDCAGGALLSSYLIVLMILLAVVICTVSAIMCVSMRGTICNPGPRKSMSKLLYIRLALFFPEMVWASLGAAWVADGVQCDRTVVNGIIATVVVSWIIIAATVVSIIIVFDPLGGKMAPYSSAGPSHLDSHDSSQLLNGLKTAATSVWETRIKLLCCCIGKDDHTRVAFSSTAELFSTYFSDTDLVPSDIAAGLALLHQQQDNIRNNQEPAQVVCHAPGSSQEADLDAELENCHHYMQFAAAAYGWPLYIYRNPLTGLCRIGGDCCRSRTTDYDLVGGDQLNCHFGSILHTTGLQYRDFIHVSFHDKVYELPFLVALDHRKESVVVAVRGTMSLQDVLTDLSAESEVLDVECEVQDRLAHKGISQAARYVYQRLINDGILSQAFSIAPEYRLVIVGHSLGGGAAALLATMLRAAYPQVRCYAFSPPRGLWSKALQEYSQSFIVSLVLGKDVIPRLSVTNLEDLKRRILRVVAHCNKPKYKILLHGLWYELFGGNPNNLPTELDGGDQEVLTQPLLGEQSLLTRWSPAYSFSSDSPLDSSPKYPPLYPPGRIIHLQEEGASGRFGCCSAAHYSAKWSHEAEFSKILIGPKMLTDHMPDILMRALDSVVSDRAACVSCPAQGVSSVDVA
PAFAH2 inh: PAFAH2 (human) inhibition | hit rate 0.99% among 340,000 | inhibition, % at 3.39 µM | recombinant PAFAH2, FP-rhodamine activity probe, fluorescence polarization | Q99487 | AID 492956;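 active means inhibition above the mean over all tested compounds plus 3 SD, cut at about 30% in these data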;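 further: inhibitors block probe labeling of enzyme so polarization drops; 0% = enzyme with DMSO and 100% = wells lacking PAFAH2 protein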
pPAFAH FP conf: pPAFAH (human) inhibition, confirmed. shares compounds with pPAFAH inh. recombinant pPAFAH, FP-Rh probe fluorescence polarization. inhibition, % at 3.39 µM. hit rate 72% among 2,300. AID 463230;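 active means mean inhibition of the triplicate above the hit cutoff set for the earlier primary screen, cut at about 25% in these data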;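 further: 0% = enzyme with DMSO and 100% = wells lacking pPAFAH enzyme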
Starred values were filed as active, the others as inactive; nt = not tested or not shown.

SMILES | PAFAH1B2 FP inh | pPAFAH inh | ATG4B inhibitor | PAFAH1B3 inh | DAGLB inh | PAFAH2 inh | pPAFAH FP conf
O=C(/C=C/c1ccccc1)c1cc(Br)ccc(=O)c1O | 3 | 36* | 14 | 12 | 25 | 37* | 23
O=c1cc(-c2ccccc2)nc2c(-c3ccccc3)c(C(F)(F)F)[nH]n12 | nt | 45* | 40 | nt | nt | nt | 54*
CCOc1ccc(NC(=O)CCCN2C(=O)C(c3ccccc3)Oc3cccnc32)cc1 (stereo not drawn) | 1 | 9 | 10 | 1 | 1 | 3 | nt
O=C1COc2ccc(C(=O)COC(=O)/C=C/c3ccc(Br)o3)cc2N1 | -7 | 39* | 6 | -2 | 3 | 8 | 22
CSc1nnc(-c2ccccc2)c(-c2ccccc2)n1 | 0 | -1 | 9 | 7 | -4 | 1 | nt
O=C(CNC(c1ccccc1)c1ccccc1)Nc1ccccc1F | 6 | 47* | -1 | -4 | -7 | 6 | -4
COc1ccc(CNC(=O)COC(=O)CCCOc2ccc(Cl)cc2Cl)cc1 | 2 | 35* | -11 | 5 | -2 | 1 | 20
Cc1ccc(NC(=O)c2cc(S(=O)(=O)N(C)C)ccc2N2CCCC2)cc1S(=O)(=O)N(C)C | 7 | 4 | -9 | 9 | 2 | 4 | nt
CC(Oc1ccccc1)C(=O)Nc1nnc(S(=O)(=O)N2CCCCC2)s1 (stereo not drawn) | 9 | 2 | 4 | 4 | 2 | 6 | nt
Cc1ccc(-n2c(CCC(=O)O)ccc2-c2cccs2)cc1 | 7 | 51* | 23 | 3 | 5 | 7 | 13
Cc1ccc(S(=O)(=O)N(C)C)cc1NC(=O)COC(=O)CCNS(=O)(=O)c1ccccc1 | 11 | nt | 5 | 3 | -1 | 5 | nt
Cc1ccc(NC(=O)CN(C)S(=O)(=O)c2cccc3cccnc23)cc1C | 1 | 4 | -10 | -5 | -1 | -4 | nt
COc1cccc(=O)c2c(C)n(-c3ccc(C(=O)O)cc3)c(C)c12 | 2 | 37* | 3 | 6 | 0 | 10 | 1
Cc1ccc(NC(=O)N/C=C/c2ccccc2)cc1 | 0 | 39* | -9 | -8 | -1 | -1 | 0
CN(C)CCOc1ccc(C(C)(C)c2ccccc2)cc1 | 5 | 5 | -2 | 10 | 1 | 5 | nt
O=C1NC(=S)S/C1=C\c1ccc(SCc2ccco2)o1 | 20 | 69* | 67* | 5 | 9 | 16 | 55*
Cc1ccsc1/C=N/NC(=O)c1nnn(-c2nonc2N)c1CN(C)c1ccccc1 | -2 | 6 | -10 | 8 | 3 | -1 | nt
CCOc1ccccc1C1C(C#N)=C(N)Oc2cc(N)ccc21 (stereo not drawn) | 4 | 41* | -7 | 10 | 3 | 3 | 3
Cc1ccc(/C=C2\Oc3c(ccc(O)c3CN3CCN(CCO)CC3)C2=O)cc1 | -2 | -3 | -3 | 3 | 1 | 18 | nt
Fc1cc(F)c2nc(N3CCCC3)sc2c1 | 3 | 4 | -6 | 5 | 0 | -4 | nt
O=C(Oc1nsnc1N1CCOCC1)N1CCOCC1 | 5 | 85* | -9 | 5 | 1 | 31* | 89*
CCOc1ccc2nc3cc(NCc4ccc(OC)cc4)ccc3c(N)c2c1 | 5 | 38* | 8 | 18 | -7 | 12 | 11
Cc1ccc(Nc2ccccc2)cc1 | 7 | 6 | 3 | 18 | -3 | -4 | nt
CCOc1ccc(NC(=O)CSc2nc3[nH]ncc3c(=O)n2-c2ccccc2OC)cc1 | -6 | 40* | -13 | 1 | -6 | -2 | 20
O=C1N/C(=N\S(=O)(=O)c2ccccc2)S/C1=C\c1cc([N+](=O)[O-])ccc1O | 38* | 41* | 15 | 43* | 7 | 31* | 49*
SMILES | PAFAH1B2 FP inh | pPAFAH inh | ATG4B inhibitor | PAFAH1B3 inh | DAGLB inh | PAFAH2 inh | pPAFAH FP conf
CCc1nc2ccc(C(=O)NCCc3ccc(OC)c(OC)c3)cc2nc1CC | 3 | 1 | -6 | 13 | -1 | 4 | nt
Cc1cc(=O)n2[nH]c(-c3ccsc3-n3c(C)ccc3C)cc2n1 | 9 | 42* | 3 | 10 | 4 | 40* | 11
CCOc1ccccc1C(=O)NCC(=O)OCc1csc(CC(=O)Nc2ccc(C)cc2)n1 | 0 | 37* | -4 | 2 | -1 | 29 | 18
COc1ccccc1NS(=O)(=O)c1ccc(NC(=O)c2nc3ncccn3n2)cc1 | -2 | nt | 8 | 5 | -1 | -4 | nt
CC(/C=N/NC(=O)Cc1cc(=O)[nH][nH]1)=C\c1ccccc1 | 9 | 54* | 1 | 1 | 11 | -4 | 3
CNc1ccc(Br)cc(C(=O)/C=C/c2ccc(Cl)cc2Cl)c1=O | 4 | 51* | 20 | 4 | 22 | 30* | 36*
Cc1ncc(CSc2nccc(=O)[nH]2)c(CO)c1O | 6 | 2 | -5 | 0 | 0 | -4 | nt
CC1=Nc2nc(N3CCCCCC3)c(C#N)c3c4c(nc(c23)N1)N(c1ccc2ccccc2c1)C(=O)C4 | 7 | 59* | -14 | 4 | 6 | 23 | 22
O=S(=O)(Nc1ccc(Cl)cc1)c1ccc(N2CCOCC2)c(NC(=S)NCCN2CCOCC2)c1 | -1 | 58* | -12 | 2 | 0 | 7 | 59*
COC(=O)C1=C(C(=O)OC)C2C=CC1C1C(OC(C)=O)C(OC(C)=O)C21 (stereo not drawn) | nt | nt | nt | nt | 1 | nt | nt
O=c1[nH]cnc2cc(-c3ccc(Br)cc3)sc12 | 13 | -1 | -1 | -11 | 2 | 1 | nt
CCCCN(C(=O)c1cc2c(s1)CCCCC2)c1c(N)n(CC(C)C)c(=O)[nH]c1=O | 3 | nt | 6 | 1 | 2 | 3 | nt
O=C(CN1CCN(C(=O)c2ccco2)CC1)Nc1ccc(F)cc1F | 0 | 3 | -6 | 6 | 1 | 1 | nt
O=C(COC(=O)c1ccccn1)NCc1cccc(Cl)c1 | 0 | nt | 3 | 3 | -1 | 6 | nt
COc1ccc(CN(C)C(=O)c2ccc(NS(=O)(=O)c3ccc(F)cc3)cc2)c(OC)c1 | 0 | 21 | -1 | 5 | -1 | 2 | nt
Cc1ccc(NS(=O)(=O)c2ccc3[nH]c(=O)oc3c2)c(C)c1 | 7 | 75* | -4 | -2 | 0 | 1 | 71*
CCOc1ccc(C(=O)CSc2nnc3ccccn23)cc1 | 2 | 4 | -18 | 1 | 1 | 1 | nt
CC(C)CC1Nc2ccc(C(=O)NCCCN3CCOCC3)cc2NC1=O (stereo not drawn) | 7 | 1 | -12 | -7 | 0 | 3 | nt
